Test results published in PubChem BioAssay (Tox21).
“And” between values parts separate entries of the source, which are not always exact repeats. Equal entries are not always repeated. Records with an inconclusive call do not appear. A number with no mark means an inactive call. The source made the active and inactive calls. Calls come from the whole dose curve; as a rule, active = well fitted cell-killing curve with a large enough effect in the repeat runs; inconclusive = weak or mixed curves, or effect the other way; inactive = flat fitted curve, though single readings scatter.

Experiment: cAMP Responsive Elements (CRE) small molecule agonists, cell-based qHTS assay: qHTS cell viability counter screen (AID 2060914); note: nearly all actives have a fitted effect of over 50% in size
Settings: CRE-bla HEK293T viability, CellTiter-Glo luminescence, 5 h; series mostly up to 92.4 µM; activity change, negative = cytotoxicity: at the top concentration
In short: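 CRE-bla HEK293T cells in 10% dialyzed FBS medium were exposed to compounds for 3 h at 37C after 18 h plating. CellTiter-Glo was then added in the same wells, and luminescence was read after 30 min at room temperature.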
% is set by controls: 0 for no effect and ±100 for the full control effect; potency is the fitted concentration of half-maximal effect.

SMILES | Potency | activity change, negative = cytotoxicity
CCCCCCCCCCC=CC1CC(=O)OC1=O (stereo not given) | inactive | –
CCOc1ccc([N+](=O)[O-])cc1 | – | -20.2%
Cc1[nH]cnc1C[C@H]1CCc2c(C)c3ccccc3n2C1=O | – | -3.53%
COc1cc(C(=O)N2CCOCC2)cc(OC)c1OC | – | -2.82% [at 42.5 µM]
CN(C)CCCN1c2ccccc2CCc2ccc(Cl)cc21 | inactive | –
FC(F)(F)/C(=N\OCC1OCCO1)c1ccc(Cl)cc1 | – | 0.0783%
c1ccc(C(O[C@@H]2CCCN(CCc3ccc4c(c3)OCO4)C2)c2ccccc2)cc1 | – | -17%
O=C(Cl)c1ccc(Cl)cc1Cl | – | -8.93%
C#C[C@]1(O)CC[C@H]2[C@@H]3CCc4cc(O)ccc4[C@H]3CC[C@@]21C | inactive | –
C/C=C/C(=O)O | inactive | –
CCN(Cc1cccc(S(=O)(=O)O)c1)c1ccc(C(=C2C=CC(=[N+](CC)Cc3cccc(S(=O)(=O)O)c3)C=C2)c2ccccc2S(=O)(=O)[O-])cc1 | 38.7 µM (active) | –
CC1CCC(CO)CC1 (stereo not given) | – | 4.89%
CCC(O)CO (stereo not given) | – | 2.16%
CN(C)C(=O)Nc1ccc(Cl)c(Cl)c1 | inactive | –
Oc1ccc(Cl)c2cccnc12 | – | 5.99% [at 42.5 µM]
C=CC(C)(CCC=C(C)C)OC(=O)c1ccccc1 (stereo not given) | – | 8.17%
N#CSc1ccc(N)c([N+](=O)[O-])c1 | – | 15.7%
CCCCCCCCCCCCCCCO | inactive | –
CCCc1ccc(N)cc1 | – | 2.96%
Oc1cccc2cc3cccc(O)c3c(O)c12 | – | 1.35%

SMILES | Potency | activity change, negative = cytotoxicity
O=S(=O)(O)c1ccc2nc(-c3ccccc3)[nH]c2c1 | 29.1 µM (active) and 21.1 µM (active) | –
CC(C)(C)C(=O)C(=O)O | – | 0.833%
CCOC(=O)C1=C[C@]2(CC)CCCN3CCc4c(n1c1ccccc41)[C@@H]32 | – | -1.48% [at 42.5 µM]
CCc1cccc(C)c1 | – | -17.8%
CCCCCCOCCOCCO | inactive | –
CCCCCCCCCCCC(=O)OC[C@@H](O)[C@H]1OC[C@H](OCCO)[C@H]1OCCO | – | -10.9%
OC(CCN1CCCC1)(c1ccccc1)C1CCCCC1 (stereo not given) | – | 11.2% [at 42.5 µM]
CCCCCCCCCOC(=O)c1ccccc1C(=O)OCCCCCCCCC | – | 2.61%
CC/C=C(\C)C=O | – | 13.2%
CCSCC | – | 17.1%
C[C@@H]1CN(c2c(F)c(F)c3c(=O)c(C(=O)O)cn(C4CC4)c3c2F)C[C@H](C)N1 | – | -12.9% [at 18.9 µM]
O=CNNC=O | – | 4.6%
Clc1cccc(-c2cc(Cl)cc(Cl)c2)c1 | – | -4.55%
CC(CO)(CO)CO | – | -2.14%
N[C@@H](C(=O)N[C@@H]1C(=O)N2C(C(=O)O)=C(Cl)CS[C@H]12)c1ccccc1 | – | 8.3% [at 8.39 µM]
CC(C)NCC(O)COc1ccc(CC(N)=O)cc1 (stereo not given) | – | -10.5%
C=C1C2CCC(C2)C1(C)C (stereo not given) | – | -17.8%
O=C(O)CNCC(=O)O | – | -11.1% [at 8.39 µM]
O=S(=O)(c1ccc(OCc2ccccc2)cc1)c1ccccc1O | – | -12.7%
CC1(CO)CN(c2ccccc2)NC1=O (stereo not given) | – | 0.65%
